Among all 69,000 compounds or so, about 8,600 (12%) showed an effect of 50% or more. This excerpt belongs to a sample that is enriched for strong results.

The test system of this assay is Plasmodium berghei. The assay can be described thus: Screen against P. berghei liver stage (PbLuc), transformed with Luciferase, at 10uM. It is filed as functional, HepG2. Particulars: tested at 10 uM.
As for `COc1cc(N2CCC3(CCCN(C(=O)c4cnccn4)C3)C2)ncn1` (stereo not given), the INHIBITION was determined as 10.6%. On to `Cc1ccc(CNC(=O)N(C)Cc2cnn(C)c2)s1`, for which the INHIBITION is on record as 25.5%. For `Cc1nsc(NC(=O)N2CCCCC2CCCO)n1` (stereo not given), the INHIBITION came out at 48%.

`CCCNC(=O)C1(Cc2cc(-c3ccccc3)no2)CCN(C(C)=O)C1` (stereo not given): the INHIBITION is given as -3.94%. As to `CC1(C)Cc2ccc(C(=O)NC3CCOCC3)c(O)c2O1`, the INHIBITION was -42.8%.

For `O=C1NCCCc2c1oc1ccc(O)c(CN3CCOCC3)c21`, the INHIBITION was 58.1%. For `CN(C)c1nc2c(c(NCc3nnc4n3CCCCC4)n1)CCNC2`, the INHIBITION was 5.78%. As to `Cc1ccc2cccc(C(=O)NCC3CCN(C(C)C)C3)c2n1` (stereo not given), the INHIBITION amounted to 50.1%. `CC(=O)N1CCCN(C(=O)NCCOc2ccc3c(c2)OCO3)CC1`: the INHIBITION is listed as -31.8%.

For the molecule `NS(=O)(=O)N1CCc2ccc(NC(=O)Cc3ccc(F)cc3)cc21`, the INHIBITION turned out to be 22.9%. As for `O=C1COc2ccc(C(=O)N3CCCC(n4ccnc4)C3)cc2N1` (stereo not given), the INHIBITION is on record as -12.2%. To `COc1cc(CNc2nncs2)cc(OC)c1OC` belongs 80.8%; to `O=C(c1ccccc1C1CCNC1)N1CCC(N2CCC(O)CC2)CC1` (stereo not given), 11.5%; to `Cc1cc(S(=O)(=O)N2CCC(S(C)(=O)=O)C2)ccc1F` (stereo not given), 6.09%. On to `CO[C@@H]1CC[C@H]2[C@H]1OCCN2CCOCc1ccccc1`, for which the INHIBITION is 4.98%. Take `Cc1cnc(N2CCOC3(CCCN(C)C3)C2)nc1` (stereo not given): the INHIBITION came to 52.3%. To `CC(C)(C)c1csc(CN2CCN(S(=O)(=O)c3cccnc3)CC2)n1` belongs 29%; to `N#Cc1ccc(CN2CCOCC2)cc1`, 40.6%. For the molecule `CC(C)Cc1noc(CN2CCCN(C(=O)c3cccc(Cl)c3)CC2)n1`, the INHIBITION worked out at 68.3%. In the case of `N#Cc1ccccc1CN(CC(N)=O)C1CCCC1`, the INHIBITION amounted to 20.9%. On to `Cc1ccccc1CC(C)(C)NC(=O)COc1cccc(C(N)=O)c1`, for which the INHIBITION came out at 38%. Turning to `Cc1ccc(CN[C@@H]2COC[C@H]2Cc2cc(C)no2)cc1`, the INHIBITION amounted to -22.6%. Take `Cc1ncc(CNCC(C)O)c2cc(C(=O)c3ccc(Br)cc3)oc12` (stereo not given): the INHIBITION is 50.5%. As for `CC(NC(=O)NCc1cc[nH]n1)c1ccc2c(c1)CCC(=O)N2` (stereo not given), the INHIBITION is reported as 51.2%. For `NC1CCCc2c1cnn2-c1cc(F)cc(F)c1` (stereo not given), the INHIBITION came to -19.1%. With `CCc1nc(CC(=O)N2CCCCC2Cn2cccn2)cs1` (stereo not given), the INHIBITION amounted to 62.6%. Consider `CC(=O)N(C)Cc1nn(C)c2c1CN(Cc1ccsc1)C2`, for which the INHIBITION is given as -37.9%.

On to `CN1CCN(C(=O)c2ccc(Cn3cc(Br)cn3)cc2)CC1`, for which the INHIBITION was found to be 30.7%. For the molecule `Cc1cc2n(n1)CC(CNC1CCN(Cc3ccccc3C)CC1)CN2` (stereo not given), the INHIBITION turned out to be 16.6%. In the case of `Cn1cc(C2CCCN2Cc2csc(C3CCCC3)n2)cn1` (stereo not given), the INHIBITION is 42%. In the case of `Cn1ccnc1C1CCCN(C(=O)c2ccncc2F)C1` (stereo not given), the INHIBITION is 42.5%.

With `CCc1noc(C(C)SCCS(C)(=O)=O)n1` (stereo not given), the INHIBITION was 64.6%.

`CC(=O)Nc1nc(C(=O)N2CCCC2c2ccc(Br)cc2)cs1` (stereo not given): the INHIBITION is 26.4%.

`c1cc(CO[C@@H]2CN(Cc3ccoc3)[C@@H]3CCCO[C@@H]32)ccn1`: the INHIBITION is given as 47.5%. The result for `O=C(Cc1ccc2c(c1)CCC2)NCCNc1cnccn1` reads 8.64%.

With `Cc1cc(CN[C@@H](Cc2ccccc2)C(N)=O)c(C)s1`, the INHIBITION amounted to 53.3%.

For `Cc1noc(C)c1CN1CCC2(CC1)C(c1cnn(C)c1)CC(=O)N2C` (stereo not given), the INHIBITION was 41.2%. Turning to `CCC(CC)C(=O)c1c[nH]c(C(=O)N2CCN(c3ccccc3)CC2)c1`, the INHIBITION was -26.8%.

Take `CC(C)(C)n1nnnc1CN(Cc1ccccc1)Cc1ccccc1Cl`: the INHIBITION stood at 91.6%.

On to `N#Cc1cccnc1N1CCCC(CO)(Cc2cccc(Cl)c2)C1` (stereo not given), for which the INHIBITION is given as -84%. Take `COc1cc(-n2cccc2)c(Cl)cc1C(=O)NS(C)(=O)=O`: the INHIBITION was 23.7%. Turning to `O=S(=O)(CCNC1CCc2ncnn2C1)c1ccc(Cl)cc1` (stereo not given), the INHIBITION is 21.5%. Regarding `CN(C)CC1CN(Cc2coc(-c3ccccc3)n2)CCO1` (stereo not given), the INHIBITION is given as -3.2%. Turning to `Cc1cccc(CN2CCC(c3nnc(-c4scnc4C)o3)CC2)c1`, the INHIBITION is 23.4%. Regarding `CC(C)(C)c1nc(CN2CCCC2c2nnc3ccccn23)no1` (stereo not given), the INHIBITION is recorded as 57.2%. The result for `O=S1(=O)COCCN1Cc1ccc(F)cc1Cl` reads 33.9%; that for `CNC(=O)c1cc(-c2ccccc2)nc2ncnn12`, 49%. `O=C(c1ccccn1)N1C[C@H]2CC[C@@H](C1)N(C(=O)c1ccsc1)C2`: the INHIBITION came out at 20.6%. `CCc1noc(CN(C)C(=O)c2ccnc(OC3CCC3)c2)n1`: the INHIBITION came out at 55.4%. The result for `Cc1nn(-c2ncnc3[nH]cnc23)c2c1C(C(C)(C)C)CC(=O)N2` (stereo not given) reads -4.35%; that for `CCc1cnc(N2C[C@@H]3C[C@H](C(=O)N4CCOCC4)[C@H](C2)O3)nc1`, 28.5%. For the molecule `CC(c1nc(C2CC2)no1)N1CCN(Cc2cccc(C#N)c2)CC1` (stereo not given), the INHIBITION is reported as 60.5%. Regarding `COCC(=O)NCc1cccc(OCCN(C)C2CCOCC2)c1`, the INHIBITION is 88.1%. Regarding `Cc1ncc(CNc2cnccc2CO)s1`, the INHIBITION was -37.7%.

Regarding `Cc1cccc(Oc2ccccc2CNC(=O)C2CCC(=O)NC2)c1` (stereo not given), the INHIBITION turned out to be 37.9%. With `CC(=O)N1CCN(c2cc(CCN)nc(C3CC3)n2)CC1`, the INHIBITION is on record as 3.91%.

As to `O=C(CCc1ccccc1)N1CCCCC1Cn1cccn1` (stereo not given), the INHIBITION was 29.4%. To `CN1CCC(NC(=O)c2cc(Cl)cc(Br)c2O)C1=O` (stereo not given) belongs 24.4%; to `CN(CC(=O)N1CC(C)(C)[C@](O)(C2CC2)C1)Cc1ccncc1`, 41.5%; to `O=S(=O)(NCC1COc2ccccc2C1)N1CCOCC1` (stereo not given), 18.6%. Regarding `CCOc1cc(C(=O)N2CCCC(c3nc(C)c(C)s3)C2)ccn1` (stereo not given), the INHIBITION is listed as 48.4%. As for `CS(=O)(=O)N1CCC(NC(=O)COc2ccc3ccccc3c2)CC1`, the INHIBITION came to 33.3%.

Turning to `CC(C)NC(=O)C1Cc2nc(-c3ccsc3)sc2N1CC1CC1` (stereo not given), the INHIBITION is given as 23.3%.

As to `C[C@H]1C[C@@H]2CCN(C(=O)c3ccccn3)C[C@H]2O1`, the INHIBITION is -0.813%. Consider `Cc1cc(C(F)(F)F)nc(C2COCCN2S(C)(=O)=O)n1` (stereo not given), for which the INHIBITION is on record as 33.65%. Take `Cn1ncc2c(=O)[nH]c(CN(Cc3ccco3)C3CC3)nc21`: the INHIBITION was 47%. For the molecule `O=C(O)c1cn(CC2CCCN(c3nccc4occc34)C2)nn1` (stereo not given), the INHIBITION is -2.48%. For the molecule `O=C(C[C@@H]1COC[C@H]2CN(Cc3ccccc3)C[C@@H]12)N1CCCC1`, the INHIBITION was 41.2%. Take `CNC(=O)[C@H]1C[C@@H]2CN(C(=O)c3occc3C)C[C@@H]2N1S(C)(=O)=O`: the INHIBITION came to -0.371%.

For the molecule `COC(=O)c1cccc(C(=O)N2CCN(c3ccccc3F)CC2)n1`, the INHIBITION is recorded as 30%.

Source of the values: ChEMBL document CHEMBL4513216, “Probing the Open Global Health Chemical Diversity Library for Multistage-Active Starting Points for Next-Generation Antimalarials” (ACS Infect Dis, 2020).
